In PubChem BioAssay (NCATS) one finds Potency and outcome data, which are given here for 13 compounds.

Results filed as inconclusive are left out. Calls of active or inactive are those of the source. Calls come from the whole dose curve; as a rule, active = well fitted inhibition curve with a large enough effect; inconclusive = small, poorly fitted or top-dose-only effect; inactive = flat fitted curve, though single readings scatter.

Assay in all cases: qHTS profiling for inhibitors of Plasmodium falciparum proliferation (AID 504749); note: nearly all actives have a fitted effect of over 60% in size
Details in all cases: P. falciparum in erythrocytes, SYBR Green DNA, 72 h; series mostly up to 28.7 µM

For assay [1], the system named is CP262. The gist of the method: (§1)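 P. falciparum-infected erythrocytes (0.3% parasitemia, 2.5% hematocrit) incubated with compound 72 h at 37 C, 5% CO2. Parasite DNA detected by SYBR Green after lysis, overnight at room temperature; normalised to 0.29 uM artemisinin and DMSO.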
In assay [2] the test system is CP265. The gist of the method: as §1
Assay [3] has as its system CP266. In outline: as §1
For assay [4], the system named is CP268. The gist of the method: as §1
The test system of assay [5] is CP269. The gist of the method: as §1
Assay [6] has as its system CP286. In outline: as §1
The subject of assay [7] is CP291. The gist of the method:
as §1

Assay [8] has as its system CP297. The gist of the method: as §1
Assay [9] concerns CP305. The gist of the method:
as §1

Assay [10] relates to CP315. In outline: as §1
Assay [11] deals with CP325. The gist of the method:
as §1

The subject of assay [12] is CP329. The gist of the method:
as §1

Assay [13] relates to CP335. The gist of the method:
as §1

Assay [14] has as its system DFO2036. The gist of the method:
as §1

Assay [15] relates to DIV17. In outline: as §1
Assay [16] concerns DIV30. In outline: as §1
Assay [17] relates to Dd2. In outline:
as §1

In assay [18] the test system is ECU. In outline: as §1
For assay [19], the system named is FAB9. The gist of the method:
as §1

Assay [20] concerns DIV14. In outline:
as §1
Potency is the fitted concentration of half-maximal effect.

For `CCCCc1ccc(C(=O)O)nc1`, the Potency result in [1], in assay [2], in [4], in [5], in [6] and in [7] was “inactive” throughout. The Potency result in assay [8], in [9], in assay [10], in assay [11], in [12] and in assay [13] was “inactive” throughout. The Potency result in assay [14], in assay [15], in assay [16], in [17], in assay [18] and in assay [19] was “inactive” in each case. Also, the compound was called inactive in assay [3].

As for `Cc1cc(O)ccc1Cl`, the Potency entry in [1], in assay [2], in assay [4], in assay [5], in assay [6] and in [7] was “inactive” each time. The Potency entry in assay [8], in assay [9], in assay [10], in [11], in [12] and in assay [13] was “inactive” in each case. Also, the Potency entry in [14], in assay [20], in assay [15], in [16], in [17] and in [18] was “inactive” each time. Also, the Potency result in [19] was “inactive”. In addition, the outcome in assay [3] was inactive.

For the compound `NC1=NC(=O)N2CC12` (configuration not stated), the compound was called inactive in assay [3]. Besides, the Potency result in assay [8], in [10], in [11], in assay [12], in assay [20] and in [16] was “inactive” each time. Besides, the Potency entry in assay [19] is “inactive”.

Regarding `CCCN1CCC[C@H](c2cccc(O)c2)C1`, the Potency result in assay [1], in [2], in [4], in [5], in assay [6] and in assay [7] was “inactive” each time. Also, the Potency result in assay [9], in assay [10], in assay [11], in assay [12], in assay [13] and in assay [14] was “inactive” in each case. The Potency result in assay [20], in assay [16], in [18] and in assay [19] was “inactive” each time. The compound was classed as inactive in assay [3].

Consider `O=C(O)C(Cl)Cl`, for which the Potency entry in assay [1], in assay [2], in assay [4], in assay [5], in [6] and in assay [7] was “inactive” throughout. Also, the Potency entry in [8], in assay [9], in assay [10], in assay [11], in [12] and in [13] was “inactive” in each case. In addition, the Potency result in [14], in [20], in assay [15], in [16], in [17] and in assay [18] was “inactive” each time. Besides, the Potency entry in [19] is “inactive”. In [3], the call was inactive.

For `CCCCCCCCCC(CC)c1ccc(S(=O)(=O)O)cc1` (configuration not stated), the Potency result in [1], in assay [2], in [4], in assay [5], in assay [6] and in [7] was “inactive” each time. Besides, the Potency result in assay [8], in assay [9], in assay [10], in assay [11], in [12] and in [13] was “inactive” in each case. In addition, the Potency entry in assay [14], in [20], in [15], in [16], in [17] and in assay [18] was “inactive” each time. Moreover, the Potency result in assay [19] is “inactive”.

As to `CN[C@@H]1C[C@@H](c2ccc(Cl)c(Cl)c2)c2ccccc21`, the Potency in [6] was 12.6 µM (active); in assay [20] it was 5.36 µM (active); in [15] it was 7.57 µM (active); in [17], 10 µM (active). Also, the Potency entry in assay [8], in assay [10], in assay [11], in assay [12] and in [19] was “inactive” each time.

`C#CC1(O)CCC2C3CCC4=CC(=O)CCC4(C)C3CCC21C` (configuration not stated): the Potency result in assay [1], in [2], in assay [4], in assay [5], in [6] and in assay [7] was “inactive” in each case. For the same compound, the Potency result in assay [8], in assay [9], in assay [10], in assay [11], in assay [12] and in [13] was “inactive” in each case. The Potency result in assay [14], in [20], in assay [15], in assay [16], in assay [17] and in assay [18] was “inactive” throughout. Further, in assay [19], the Potency entry was “inactive”. Also, the result in [3] was inactive.

For the compound `COC(=O)[C@@H](N)CCCN=C(N)N[N+](=O)[O-]`, the Potency result in [1], in assay [2], in assay [4], in assay [5], in assay [6] and in assay [7] was “inactive” in each case. Besides, the Potency result in assay [8], in assay [9], in assay [10], in assay [11], in assay [12] and in assay [13] was “inactive” each time. Further, the Potency entry in assay [14], in assay [20], in [15], in assay [16], in [17] and in assay [18] was “inactive” throughout. The Potency result in assay [19] is “inactive”. Further, the outcome in assay [3] was inactive.

In the case of `CC[N+]1(CCOC(=O)C(O)(c2ccccc2)c2ccccc2)CCCCC1`, the Potency result in assay [1], in assay [2], in assay [4], in [5], in [6] and in [7] was “inactive” throughout. In addition, the Potency result in [8], in assay [9], in [10], in assay [11], in assay [12] and in assay [13] was “inactive” throughout. The Potency entry in [14], in assay [20], in [15], in assay [16], in [17] and in assay [18] was “inactive” throughout. Also, the Potency entry in assay [19] was “inactive”. Besides, the outcome in assay [3] was inactive.

Turning to `C=CCN1CC[C@]23CCCCC2[C@H]1Cc1ccc(O)cc13` (some centres not stated), the Potency result in assay [1], in assay [2], in assay [4], in assay [5], in [6] and in assay [7] was “inactive” each time. Also, the Potency entry in assay [8], in assay [9], in assay [10], in [11], in assay [12] and in assay [13] was “inactive” each time. The Potency entry in assay [14], in assay [20], in assay [15], in assay [16], in assay [18] and in [19] was “inactive” in each case. Further, the result in [3] was inactive. The Potency in assay [17] is 11.2 µM (active).

For the compound `Cc1ccc(Cl)c(O)c1`, the Potency entry in assay [1], in [2], in assay [4], in [5], in assay [6] and in assay [7] was “inactive” each time. The Potency entry in assay [8], in assay [9], in [10], in [11], in assay [12] and in assay [13] was “inactive” in each case. For the same compound, the Potency entry in assay [14], in assay [20], in assay [15], in [16], in assay [17] and in assay [18] was “inactive” each time. For the same compound, in assay [19], the Potency result is “inactive”. The compound was classed as inactive in assay [3].

In the case of `COC(C)(C)CCCC(C)C/C=C/C(C)=C/C(=O)OC(C)C` (configuration not stated), the Potency entry in assay [1], in assay [10], in assay [14] and in [19] was “inactive” each time. The Potency in [2] was 11.2 µM (active).
